Only some compounds are listed: those with a hit (about 9% of all), similar ones and a draw of the others.
JMJD2A Tudor inh = blocks the human JMJD2A Tudor domain; O75164; AlphaScreen JMJD2A-Tudor / H3K4me3 peptide binding; Potency, µM (titrated, usually from 114 µM), without a hit: at the top dose activity change, negative = inhibition, hits mostly inhibitors; 390,000 tested, 4.4% active; AID 504339; note: % is set by controls: 0 for no effect and ±100 for the full control effect; nearly all actives have a fitted effect of over 50% in size
Target sequence (O75164 whole entry, looked up, the tested form may be a part): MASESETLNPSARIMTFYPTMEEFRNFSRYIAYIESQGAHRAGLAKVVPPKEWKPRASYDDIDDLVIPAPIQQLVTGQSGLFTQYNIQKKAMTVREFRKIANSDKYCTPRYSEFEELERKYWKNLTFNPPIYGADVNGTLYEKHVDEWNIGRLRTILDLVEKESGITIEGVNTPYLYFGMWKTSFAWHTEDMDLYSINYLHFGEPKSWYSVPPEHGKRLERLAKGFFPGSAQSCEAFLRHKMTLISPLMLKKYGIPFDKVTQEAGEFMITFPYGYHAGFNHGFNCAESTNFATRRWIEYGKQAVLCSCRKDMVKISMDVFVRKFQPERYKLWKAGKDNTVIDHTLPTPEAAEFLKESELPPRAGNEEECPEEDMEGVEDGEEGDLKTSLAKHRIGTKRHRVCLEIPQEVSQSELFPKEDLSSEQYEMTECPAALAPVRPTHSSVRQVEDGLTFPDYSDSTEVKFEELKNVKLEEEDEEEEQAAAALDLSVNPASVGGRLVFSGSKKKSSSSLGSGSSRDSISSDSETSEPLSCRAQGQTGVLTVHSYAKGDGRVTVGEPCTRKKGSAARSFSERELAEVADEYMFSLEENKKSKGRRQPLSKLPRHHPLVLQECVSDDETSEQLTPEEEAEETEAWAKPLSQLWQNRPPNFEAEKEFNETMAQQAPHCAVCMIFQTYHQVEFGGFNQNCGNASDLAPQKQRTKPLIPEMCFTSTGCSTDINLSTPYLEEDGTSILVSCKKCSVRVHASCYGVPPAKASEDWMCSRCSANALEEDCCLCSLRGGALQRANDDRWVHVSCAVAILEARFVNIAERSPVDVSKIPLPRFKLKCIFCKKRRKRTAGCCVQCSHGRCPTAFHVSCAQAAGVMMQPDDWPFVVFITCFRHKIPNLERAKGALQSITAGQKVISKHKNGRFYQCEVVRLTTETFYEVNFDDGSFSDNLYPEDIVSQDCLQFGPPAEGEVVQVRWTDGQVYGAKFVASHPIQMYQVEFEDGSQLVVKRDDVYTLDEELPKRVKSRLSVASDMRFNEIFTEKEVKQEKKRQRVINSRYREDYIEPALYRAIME
G9a block = blocks human histone lysine methyltransferase G9a; Q96KQ7; G9a H3K9 monomethylation, AlphaScreen, 2 h; Potency, µM (series often up to 102 µM), without a hit: at the top dose activity, negative = inhibition, usual class: inhibitors; 350,000 tested, 8.8% active; AID 504332; note: % is set by controls: 0 for no effect and ±100 for the full control effect; nearly all actives have a fitted effect of over 75% in size
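Readings reflect AlphaScreen signal from monomethyl-H3K9 antibody detection. HMT at 20 nM; substrate b-H3K9 500 nM; cofactor SAM 20 uM; 2 h RT reaction; compounds tested as titrations in qHTS with 15 min preincubation.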
PLK1 PBD inh = blocks phosphopeptide binding to human PLK1 polo-box domain. Plk1 PBD binding of FITC phosphopeptide, fluorescence polarization. Potency, µM, inactives show max response, negative = inhibition, usual class: inhibitors. 360,000 tested, 2.8% active. AID 720504; note: series mostly up to about 57 µM; % is set by controls: 0 for no effect and ±100 for the full control effect; nearly all actives have a fitted effect of over 65% in size
HP1b binding inh = HP1-beta chromodomain-methylated histone interaction inhibition; P83916; AlphaScreen HP1-beta / biotin-H3K9me3 peptide binding; Potency, µM (titrated, usually from 114 µM), for the others: at the top dose activity change, negative = inhibition, actives largely listed as inhibitors; 390,000 tested, 0.56% active; note: nearly all actives have a fitted effect of over 70% in size
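HP1-beta protein (50 nM final) preincubated 30 min at room temperature with biotinylated H3(1-18)K9me3 peptide (50 nM) in PBS pH 7.4, 0.01% Tween-20, then compound added for 30 min. AlphaScreen streptavidin donor/nickel chelate acceptor beads (10 ug/mL final), 30 min dark, luminescence read.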
BAZ2B block = BAZ2B (human) inhibition; Q9UIF8; AlphaScreen BAZ2B-H3K14Ac peptide displacement; Potency, µM (highest dose often 114 µM), inactives show at the top dose activity change, negative = inhibition, actives largely listed as inhibitors; 360,000 tested, 4.4% active; AID 504333; note: % is set by controls: 0 for no effect and ±100 for the full control effect; nearly all actives have a fitted effect of over 60% in size
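Multi-concentration screen (max 110 uM) measuring displacement of acetylated histone H3 peptide from BAZ2B by AlphaScreen, using 50 nM protein, 50 nM peptide and 10 ug/mL streptavidin donor plus Ni-chelate acceptor beads.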
12-LOX inh = inhibitors of human 12S-lipoxygenase ALOX12. P18054. purified 12hLO, xylenol orange hydroperoxide absorbance. Potency, µM (highest dose often 108 µM), inactives show at the top dose activity change, negative = inhibition, most hits filed as inhibitors. 580,000 tested, 1.1% active; note: % is set by controls: 0 for no effect and ±100 for the full control effect
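Hydroperoxide product was detected by ferrous iron/xylenol orange as the 573 to 405 nm absorbance ratio. Arachidonic acid at 40 uM (final) was turned over for 30 min at room temperature by 150 nM human 12hLO, pH 7.0 Hepes buffer, after 15 min compound preincubation.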
Active calls of the source: *; i = inactive; ? = inconclusive; nt = not tested or not shown; ! = not confirmed by another sample; [ ] = dose if it differs, or a comment. Calls come from the whole dose curve; as a rule, active = well fitted curve in the direction sought with a large enough effect; inconclusive = small, poorly fitted or top-dose-only effect, or another doubt; inactive = no such curve, though single readings can be large; an effect the other way counts as inactive or inconclusive. Potency is the fitted concentration of half-maximal effect.

SMILES	JMJD2A Tudor inh	G9a block	PLK1 PBD inh	HP1b binding inh	BAZ2B block	12-LOX inh
c1ccc(-c2nn3c(Cn4cnc5ccccc54)nnc3s2)cc1	-32%	1.3µM*	7.5µM*	?	-28%	7.1µM*!
CCN1C(=O)/C(=C2\SC(=S)N(CCCOC)C2=O)c2ccccc21	?	-2%[12.7 µM]	-2%	?	?	-6%
S=C1NC[C@H](c2ccccc2)N1CCCCC1CCCCC1	-35%	4%[12.7 µM]	-8%	9%	-12%	35µM*
COc1ccc(CCNC(=O)CSc2nc3[nH]ncc3c(=O)n2-c2ccc(Br)cc2)cc1OC	-9%	10%	4%	23%	17%	-9%
ClC(Cl)(c1nnnn1-c1ccccc1)c1nnnn1-c1ccccc1	20µM*	0.56µM*	1.9µM*	?	56µM*	?
O=C(O)c1cc([N+](=O)[O-])c(Sc2nc3ccccc3[nH]2)c([N+](=O)[O-])c1	-7%	40µM*	21µM*	26%	-7%	-25%
COc1cccc2c1C(=O)c1c(O)c3c(c(O)c1C2=O)C[C@](O)(C(C)=O)C[C@H]3O[C@@H]1C[C@@H](N)[C@@H](O)[C@@H](C)O1	?	?	?	-11%	45µM*	21%
CN1CCN(C2=C(Cl)C(=O)N(c3cccc(Cl)c3)C2=O)CC1	18µM*	?	-23%	-7%	-11%	?
CCCCn1c(N)c(N(CCOC)C(=O)COC(=O)CNC(=O)c2ccc(Cl)c(Cl)c2)c(=O)[nH]c1=O	-7%	nt	-13%	57%	nt	-3%
Cc1ccc(C(C)C)cc1OCCOCCN1CCCC1	7.1µM*	13µM*	1%	?	?	?
O=C(NC[C@H]1Cn2c(-c3ccc(F)cc3)cnc2CO1)C1CCCC1	nt	nt	nt	nt	nt	44%[176 µM]
NC(=O)c1ccccc1NC(=S)NC(=O)c1ccc(Br)o1	-17%	45µM*	-24%	-8%	2%	?
COc1ccccc1NC(=O)C(=O)c1c[nH]c2ccccc12	nt	nt	nt	nt	nt	-7%
CC(=O)Nc1ccc(C(=O)Nc2nc(-c3ccccn3)cs2)cc1	56µM*	?	24µM*	28%	5.6µM*	-23%
N#CC(=C1CCCC1)c1nc(-c2ccccc2)cs1	139%	?	-5%	104%	74%	-11%
CCOc1cc(=O)n2c(c1C(=O)Nc1ccc(C(=O)OC)cc1)CCCC2	nt	nt	nt	nt	nt	-5%
O=C(N1CCC2(CC1)CC(Cc1nc(-c3cccnc3)no1)CCO2)C1(c2ccccc2)CC1 (centres undefined)	nt	nt	nt	nt	nt	11%
CN1CCN(CP(=O)(N2CCOCC2)N2CCOCC2)CC1	-10%	?	-8%	19%	1%	0%
Cn1c(=O)[nH]c(=O)c2c1nc(SCC(=O)O)n2CCCc1ccccc1	-11%	2%[2.33 µM]	-29%	26%	-11%	?
CCNC(=O)C1CC(=O)N(c2ccc(Br)cc2)C1 (centres undefined)	-15%[11.4 µM]	-22%	24µM*	-6%	-2%	0%
COc1ccc(C(O)c2nccc3cc(OC)c(OC)cc23)cc1OC (centres undefined)	?	3.5µM*	-7%	8%	56µM*	18%
CC(C)(C)OC(=O)N1CCCN(C(c2cc3ccccc3o2)c2nnnn2C(C)(C)C)CC1 (centres undefined)	nt	nt	-6%	nt	nt	10%
O=C1CCC(C(=O)N(Cc2ccco2)C2(C(=O)NC3CCCC3)CCCCC2)N1 (centres undefined)	-10%	?	4%	19%	8%	nt
COc1ccc(C(=O)NCc2n[nH]c(=S)n2-c2ccccc2)cc1OC	6.3µM*	?	-11%	11%	0%	-21%
CS(=O)(=O)c1ccccc1-c1nnc(NC(=O)c2ccco2)o1	20µM*	14µM*	-2%	14%	50µM*	3%
CCC(=O)NC(NC(=S)Nc1ccccc1Br)C(Cl)(Cl)Cl (centres undefined)	-6%	-8%[59 µM]	-4%	25%	1%	-5%
